According to PubChem BioAssay AID588354 (The Scripps Research Institute Molecular Screening Center, 2011):
Hit rate of the full screen: of about 360,000 compounds, about 430 (0.12%) were called active.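 Rule for the calls: active = inhibition above the campaign mean plus 3 SD, with each screening campaign given its own cutoff (cut at about 60% in these data); inactive = the rest.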 For the sample, actives were picked, then their nearest neighbours and some compounds at random.

Molecular target: Nuclear receptor coactivator 1 (Homo sapiens) (UniProt Q15788)
Sequence (Q15788 whole entry, looked up, the tested form may be a part): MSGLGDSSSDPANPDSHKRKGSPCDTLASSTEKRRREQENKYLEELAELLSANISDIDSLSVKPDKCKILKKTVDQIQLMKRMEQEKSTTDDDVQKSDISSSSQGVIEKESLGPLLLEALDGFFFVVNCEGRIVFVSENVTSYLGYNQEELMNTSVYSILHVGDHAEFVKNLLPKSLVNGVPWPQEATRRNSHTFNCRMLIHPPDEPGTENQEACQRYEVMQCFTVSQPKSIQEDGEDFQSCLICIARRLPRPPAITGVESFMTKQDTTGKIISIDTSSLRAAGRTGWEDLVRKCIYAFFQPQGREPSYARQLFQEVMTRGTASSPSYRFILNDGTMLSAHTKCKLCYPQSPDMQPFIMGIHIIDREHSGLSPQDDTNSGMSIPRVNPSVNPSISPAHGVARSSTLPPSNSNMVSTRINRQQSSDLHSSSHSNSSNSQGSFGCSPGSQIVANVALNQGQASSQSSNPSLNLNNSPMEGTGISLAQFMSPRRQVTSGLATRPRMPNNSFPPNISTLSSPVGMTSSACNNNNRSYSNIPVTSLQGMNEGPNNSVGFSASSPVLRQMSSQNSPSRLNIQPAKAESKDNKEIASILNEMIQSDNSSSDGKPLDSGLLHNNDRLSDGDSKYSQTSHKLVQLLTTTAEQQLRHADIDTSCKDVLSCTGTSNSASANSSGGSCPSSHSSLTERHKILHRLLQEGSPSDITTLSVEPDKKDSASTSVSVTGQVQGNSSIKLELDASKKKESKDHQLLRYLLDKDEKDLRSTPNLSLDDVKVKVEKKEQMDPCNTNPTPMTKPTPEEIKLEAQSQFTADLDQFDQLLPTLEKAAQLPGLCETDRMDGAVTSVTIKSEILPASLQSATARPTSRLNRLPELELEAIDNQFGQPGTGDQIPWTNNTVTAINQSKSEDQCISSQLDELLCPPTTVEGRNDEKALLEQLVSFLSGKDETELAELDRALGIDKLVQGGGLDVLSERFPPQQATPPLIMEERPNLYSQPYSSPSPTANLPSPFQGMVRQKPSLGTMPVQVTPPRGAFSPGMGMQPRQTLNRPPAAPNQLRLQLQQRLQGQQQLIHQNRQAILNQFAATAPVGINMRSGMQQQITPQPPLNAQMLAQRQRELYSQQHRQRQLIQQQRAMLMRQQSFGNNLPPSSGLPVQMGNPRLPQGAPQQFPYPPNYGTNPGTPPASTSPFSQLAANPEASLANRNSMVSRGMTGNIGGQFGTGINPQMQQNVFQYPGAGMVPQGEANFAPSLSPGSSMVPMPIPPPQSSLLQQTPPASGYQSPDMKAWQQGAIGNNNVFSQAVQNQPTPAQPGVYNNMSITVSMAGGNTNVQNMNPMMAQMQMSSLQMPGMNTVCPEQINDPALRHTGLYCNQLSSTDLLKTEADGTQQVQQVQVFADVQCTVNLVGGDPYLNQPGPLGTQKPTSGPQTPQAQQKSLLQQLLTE
Assay: NCOA1 GAL4-fusion reporter inhibition – cell-based, luminescence, primary screen (AID 588354);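 note: 0% = DMSO treated cells and 100% = gossypol at 36 µM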
Details: HEK293 GAL4-SRC1 luciferase reporter, at 3.6 µM, active compounds read high

inhibition, inactive:
COc1ccc(OC)c(S(=O)(=O)Nc2cccc(-c3ccc4nncn4n3)c2)c1 -20.7%, COc1cc2c3c(c1)/C(=C1/SC(=S)NC1=O)C(=O)N3C(C)(C)C=C2C -18%, C=CCOc1cccc(C2NC(=O)c3ccccc3O2)c1 (stereo not drawn) 3.13%, CCOc1ccc(S(=O)(=O)N2CCN(C(=O)c3oc4ccccc4c3C)CC2)cc1 -3.94%, CCSc1sc(CC)cc1C=O -14.9%, Cc1nnc(C)c2c(C)n(N)c(C)c12 3.29%, CCCCCC(O)c1cccc(OCc2ccc3ccccc3n2)c1 (stereo not drawn) -17.6%, O=C(Nc1cccc2c1CCCC2)C1CCN(C(=O)NC2CCCCC2)CC1 3.24%, COc1ccc(CN2CCC(c3nc4ccc(Cl)cc4[nH]3)CC2)cc1 2.53%, O=S(=O)(c1ccc(Cl)cc1)c1nc(-c2ccccc2F)oc1NCCN1CCOCC1 -8.54%, CCn1nc(C(=O)Nc2ccc(N3CCOCC3)cc2)c2ccccc2c1=O -1.53%, CC1(NC(=O)CCS(=O)(=O)c2ccc(Cl)cc2)CCS(=O)(=O)C1 (stereo not drawn) -3.53%, CCOC1=C2CN(S(=O)(=O)c3ccc(C)cc3)[C@H](c3cccs3)C[C@H]2[C@H]2C(=O)N(c3ccccc3)C(=O)[C@H]2C1 0.21%, O=C(CCn1c(=S)[nH]c2cc3c(cc2c1=O)OCO3)NCc1ccc(Cl)cc1 10%, COc1ccc([C@H]2[C@H](C(C)=O)N3N=Cc4ccccc4C3C23C(=O)OC(C)(C)OC3=O)cc1 (stereo partly drawn) -26.2%, CCOC(=O)CC1COCCN1C(=O)c1cc(COc2ccc(F)c(F)c2)on1 (stereo not drawn) -5.67%, CCOC(=O)c1cc(C(=O)Nc2ccc(S(=O)(=O)Nc3ccc(OC)cc3)cc2)nn1C 7.15%, Cc1nc(-c2ccccc2)sc1-c1nc(-c2ccccc2)ncc1S(=O)(=O)c1ccccc1 7.02%, Clc1ccc(Cn2ncc3c(NCc4cccnc4)ncnc32)cc1 -4.66%, CO/N=C/c1cn(-c2ccc(Cl)cc2)nn1 -12.7%, O=C(Nc1cccc(Cc2ccccc2)c1)Nc1ccc2nc([C@@H]3O[C@H](CO)[C@@H](O)[C@H](O)[C@H]3O)[nH]c2c1 -1.54%, CCN(c1ccccc1)S(=O)(=O)c1ccc(OCC(=O)N2CCCC2)cc1 -2.15%, COCC1CCCN(Cc2nc(-c3ccc4c(c3)OCO4)no2)C1 (stereo not drawn) -70.5%, O=C(CCNC(=O)c1ccc([N+](=O)[O-])cc1)Nc1ccccc1N1CCOCC1 -16.9%, COc1ccccc1C(=O)NC(=O)COC(=O)c1ccco1 3.45%, O=C(O)c1n[nH]nc1-c1ccccc1 10.2%, CCN(CC)C(=O)C1=C(C)N(Cc2ccccc2)C(=O)C(CC(=O)NC(c2ccccc2)c2ccccc2)C1 (stereo not drawn) -24.8%, COc1ccc(CNC(=O)COC(=O)c2sccc2C)cc1OC 2.6%, O=C(Nc1cc(S(=O)(=O)N2CCOCC2)ccc1N1CCOCC1)c1c(F)cccc1Cl 4.42%, S=C(Cc1ccc(Cl)cc1)N1CCOCC1 -5.3%, CN(C)c1ccc(CSc2ccccc2)cc1 -41.4%, CCn1c(SCC(=O)N2CCCC2=O)nc2ccccc21 16.1%, CC(=O)Nc1ccc(C(=O)Nc2cc(S(=O)(=O)N3CCOCC3)ccc2N2CCOCC2)cc1 -2.37%, O=C(CC1Nc2ccccc2NC1=O)Nc1ccccc1 (stereo not drawn) -51.2%, CCCCc1nc2c(=O)[nH]c3ccccc3c2o1 -5.89%, COCCN(Cc1nc(-c2ccc(C(F)(F)F)cc2)no1)C(C)C -8.16%

inhibition, active:
COC(=O)Cc1[nH]n(-c2nc3ccccc3s2)c(=O)c1C(C)=Nc1ccc(OC)cc1 81.3%, Brc1ccc2ncnc(NCc3cccnc3)c2c1 66.1%
